Inconclusive results are not listed. A call without a number means that no potency is given here. Calls of active or inactive are those of the source. Calls follow the shape of the dose curve; as a rule, active = well fitted activation curve with a large enough effect; inconclusive = small, poorly fitted or top-dose-only effect; inactive = no such curve, though single readings can be large or run the other way.
Potency is read from the fitted curve at half-maximal effect.

A short description of this assay: qHTS Assay for Rab9 Promoter Activators: Hit Validation Using Renilla Luciferase Read-Out for Rab9. The note with it: Huh7 Rab9 promoter Renilla luciferase reporter, 24 h; series mostly up to 76.9 µM. The essentials: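 Luciferase reporter read-out: promoter activation measured by luminescence after 10 min with detection reagent at room temperature. Cells were Huh7 with a stable promoter-luciferase construct, treated 24 h at 37 deg C.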
Turning to `COc1ccc(NC(=O)CCCN2C(=O)C(c3ccccc3)Oc3cccnc32)cc1OC` (stereo not drawn), the Potency entry was “inactive”.
On to `O=C(CSc1nnc(Cc2cc(=O)[nH]c(=O)[nH]2)n1-c1ccc(Cl)cc1)NC1CCCC1`, for which the Potency result was “inactive”.
As to `COc1ccc([N+](=O)[O-])cc1COc1ccc2c(-c3ccccc3)cc(=O)oc2c1`, the Potency is 3.28 µM (active).
Regarding `Cc1ccc(N=Cc2sc(O)c3ccccc23)c(C)c1`, the Potency entry was “inactive”.
In the case of `O=C(CCc1cccc(Cl)c1)NC1CCCN(Cc2ccccc2F)C1` (stereo not drawn), the Potency entry is “inactive”.
With `CCOC(=O)C1(Cc2cccc(Cl)c2)CCCN(C(=O)CCSC)C1` (stereo not drawn), the Potency result was “inactive”.
For `COc1cccc(NC(=O)CN2C(=O)CSc3ccc(S(=O)(=O)N4CCC(C)CC4)cc32)c1` the value was “inactive”; for `CC(C)(C)C(=O)N/C(N)=N/c1nc2ccccc2o1`, “inactive”; for `CCN(C(=O)COC(=O)c1ccc(C=O)cc1)c1c(N)n(Cc2ccccc2)c(=O)[nH]c1=O`, “inactive”.
In the case of `Cc1ccc(NC(=O)c2cccc(N3C(=O)CCC3=O)c2)nc1` it was “inactive”.
For `COC(=O)c1ccccc1NC(=O)c1cc(-c2cccs2)on1` the value was “inactive”; for `CC(=O)c1c(C)[nH]c(C(=O)Nc2cccc(S(=O)(=O)N(C)C)c2)c1C`, 20.7 µM (active).
Consider `O=C(CCS(=O)(=O)c1ccccc1)Nc1ccc(-c2nc3ccccc3s2)cc1`, for which the Potency entry was “inactive”.
On to `CCC(=O)N1c2ccccc2NC2=C(C(=O)CCC2)C1c1ccc(N(C)C)cc1` (stereo not drawn), for which the Potency result was “inactive”.
In the case of `CC1CN(C(=O)c2ccncc2)CC(C)O1` (stereo not drawn) it was “inactive”; in that of `O=C(CCNC(=O)c1ccc(Br)o1)NCc1ccc(Cl)cc1`, “inactive”.
Turning to `CN(C)C(=O)[C@H]1C[C@H]1[C@@H](O)[C@H](CO)NC(=O)[C@H](COCc1ccccc1)NC(=O)OC(C)(C)C`, the Potency result was “inactive”.
For `Cc1cc(C)c2c(N)c(C(=O)Nc3ccc([N+](=O)[O-])cc3)sc2n1` the value was “inactive”; for `CC(Sc1ncnc2c1cnn2-c1ccccc1)C(=O)Nc1ccc(N2CCOCC2)cc1` (stereo not drawn), “inactive”.
With `Cc1c(C(O)CN2CCN(Cc3ccc4c(c3)OCO4)CC2)c2ccccc2n1C` (stereo not drawn), the Potency result was “inactive”.
As to `CC1(C)CC(=O)c2c(O)c(-c3ccccc3)c(=O)n(-c3ccccc3)c2C1`, the Potency result was “inactive”.
Regarding `Cc1ccc(C(=O)Nc2ccc(N3CCN(C)CC3)nc2)cc1`, the Potency entry is “inactive”.
With `COc1ccc(NC(=S)NNC(=O)c2cccs2)cc1`, the Potency entry was “inactive”.
As to `O=C(NC(=S)Nc1ccc(CN2CCCCC2)cc1)c1cc2ccccc2o1`, the Potency entry was “inactive”.
For `O=C(CCCN1C(=O)C(c2ccccc2)Oc2cccnc21)Nc1ccccc1Cl` (stereo not drawn), the Potency entry was “inactive”.
For `CC(=O)Nc1ccc(-c2csc(Nc3ncccn3)n2)cc1` the value was “inactive”.
In the case of `CCOC(=O)c1ccc(-c2nnc(-c3ccc(Cl)cc3Cl)o2)cc1`, the Potency entry was “inactive”.
In the case of `CCC(=O)NC(=S)Nc1ccc(N2CCOCC2)cc1` it was “inactive”.
Regarding `C=CCn1c(C)nnc1SCC(=O)Nc1nccs1`, the Potency result is “inactive”.
For `COc1ccc2oc(=O)c(C(=O)NC(C)c3ccccc3)cc2c1` (stereo not drawn), the Potency entry is “inactive”.
For `Cc1nc(SCC(=O)NC(=O)NC(C)(C)C)nc(C)c1C` the value was “inactive”.
For `O=C(COc1ccccc1F)Nc1ccc(-c2nc3ccccc3s2)cc1` the value was “inactive”.
Turning to `Nc1ccccc1C(=O)N/N=C1/C2CN3CCN(C2)CC1(Cc1ccccc1)C3`, the Potency entry was “inactive”.
As to `O=C(COC(=O)c1ccc(-c2nnc(-c3ccccc3)o2)cc1)c1ccccc1`, the Potency result was “inactive”.
As to `O=C(CSc1nnc(-c2ccccc2)o1)Nc1ccccc1F`, the Potency entry was “inactive”.
In the case of `N#C/C(=N\Nc1ccc(Cl)cc1)C(=N)N1CCCCC1`, the Potency entry is “inactive”.
For `COc1ccc(C(c2nnnn2CCc2ccccc2)N2CCN(C3CCCC3)CC2)cc1` (stereo not drawn) the value was 13 µM (active).
Consider `O=C(Nc1ccc(-c2nc3cccnc3s2)cc1)c1ccc(Cl)nc1`, for which the Potency entry is “inactive”.

Source of the values: PubChem BioAssay AID624116 (National Center for Advancing Translational Sciences (NCATS), 2012).
